The supplement of paper PMC10849652
The full data set covers some 8,800 targets. This sample favours those with a hit. About 0.5% of all pairs of compound and target were hits.

Columns and labels:
Assay in all cases: log2 fold change, soluble protein after heating vs DMSO (PISA); higher = thermal stabilisation; K562 lysate, 10 uM; active = over 0.2 and 3.5 SD of the protein, either way, in both replicates (recomputed)
ibrutinib = compound: C=CC(=O)N1CCC[C@@H](n2nc(-c3ccc(Oc4ccccc4)cc3)c3c(N)ncnc32)C1 [ibrutinib]
In short: (§1)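 Pellets of K562 cells were dounce-homogenised in PBS pH 7.4 with 1 mM MgCl2, and the crude extract was held at 1 mg/mL protein for a 30 min treatment with 10 μM compound. Aliquots were heated for 3 min over 48°C-58°C and pooled before NP-40 was added to 0.5% at 4°C. The supernatant from 21,000xg for 90 min was quantified by TMTpro 16plex LC-MS/MS with channel sums equalised. Values are reported from duplicates as log-two fold change in thermal stability relative to solvent controls.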

[1] = compound: CC(=O)c1cnc2ccc(-c3cc(Cl)c(O)c(Cl)c3)nc2c1N[C@H]1CC[C@H](CN(C)C)CC1
In short: as §1

ralimetinib = compound: CC(C)(C)Cn1c(N)nc2ccc(-c3[nH]c(C(C)(C)C)nc3-c3ccc(F)cc3)nc21 [ralimetinib]
In short: as §1

[2] = compound: CC(C)(O)CC(=O)NCCn1ccc2ncnc(Nc3ccc(Oc4cccc(C(F)(F)F)c4)c(Cl)c3)c21
In short: as §1

[3] = compound: CC(C)C1=C2N=C(C=C(N2N=C1)NCC3=CC=CC=C3)NCCCCCCN
In short: as §1

[4] = compound: CC1=C(C(CC(=O)N1)C2=CC=C(C=C2)C(F)(F)F)C(=O)NC3=C(C=C4C(=C3)C=NN4)F
In short: as §1

[5] = compound: CC1=C(C2=C(C=C1)C(=O)C3=CC=CC=C3N2CCCN)C
In short: as §1

[6] = compound: CC1=C(C=C(C=C1)NC(=O)C2=CC(=CC=C2)C(C)(C)C#N)NC3=CC4=C(C=C3)N=CN(C4=O)C
In short: as §1

[7] = compound: CC1=C(C=C(C=C1)NC(=O)C2=CC(=CC=C2)N(C)C)NC(=O)C3=CC=C(C=C3)O
In short: as §1

[8] = compound: CC1=CC=C(C=C1)SC2=C3C=C(SC3=CN=C2)C(=O)N
In short: as §1

vemurafenib = compound: CCCS(=O)(=O)Nc1ccc(F)c(C(=O)c2c[nH]c3ncc(-c4ccc(Cl)cc4)cc23)c1F [vemurafenib]
In short: as §1

[9] = compound: CCCS(=O)(=O)Nc1ccc(F)c(C(=O)c2c[nH]c3ncc(Cl)cc23)c1F
In short: as §1

barasertib = compound: CCN(CCCOc1ccc2c(Nc3cc(CC(=O)Nc4cccc(F)c4)[nH]n3)ncnc2c1)CCOP(=O)(O)O [barasertib]
In short: as §1

[10] = compound: CC[C@@H]1C(=O)N(C)c2cnc(Nc3ccc(C(=O)NC4CCN(C)CC4)cc3OC)nc2N1C1CCCC1
In short: as §1

volasertib = compound: CC[C@@H]1C(=O)N(C)c2cnc(Nc3ccc(C(=O)N[C@H]4CC[C@H](N5CCN(CC6CC6)CC5)CC4)cc3OC)nc2N1C(C)C [volasertib]
In short: as §1

[11] = compound: CCn1c(C(=O)N(C2CC2)C2CC2)cc2c3c(ncn3C)c(Nc3cc(C)n(C)n3)nc21
In short: as §1

[12] = compound: CCn1cc(-c2ccnc3[nH]c(-c4cccc(CN(C)C)c4)cc23)c(-c2ccc(NC(=O)N(C)C)cc2)n1
In short: as §1

[13] = compound: CN1CCC(CNc2ccc3ncc(-c4cccc(OC(F)(F)F)c4)n3n2)CC1
In short: as §1

saracatinib = compound: CN1CCN(CCOc2cc(OC3CCOCC3)c3c(Nc4c(Cl)ccc5c4OCO5)ncnc3c2)CC1 [saracatinib]
In short: as §1

sotrastaurin = compound: CN1CCN(c2nc(C3=C(c4c[nH]c5ccccc45)C(=O)NC3=O)c3ccccc3n2)CC1 [sotrastaurin]
In short: as §1

Measured: log2 fold change

UBE3C (UniProt Q15386)
UniProt Q15386, sequence (Q15386 whole entry, looked up): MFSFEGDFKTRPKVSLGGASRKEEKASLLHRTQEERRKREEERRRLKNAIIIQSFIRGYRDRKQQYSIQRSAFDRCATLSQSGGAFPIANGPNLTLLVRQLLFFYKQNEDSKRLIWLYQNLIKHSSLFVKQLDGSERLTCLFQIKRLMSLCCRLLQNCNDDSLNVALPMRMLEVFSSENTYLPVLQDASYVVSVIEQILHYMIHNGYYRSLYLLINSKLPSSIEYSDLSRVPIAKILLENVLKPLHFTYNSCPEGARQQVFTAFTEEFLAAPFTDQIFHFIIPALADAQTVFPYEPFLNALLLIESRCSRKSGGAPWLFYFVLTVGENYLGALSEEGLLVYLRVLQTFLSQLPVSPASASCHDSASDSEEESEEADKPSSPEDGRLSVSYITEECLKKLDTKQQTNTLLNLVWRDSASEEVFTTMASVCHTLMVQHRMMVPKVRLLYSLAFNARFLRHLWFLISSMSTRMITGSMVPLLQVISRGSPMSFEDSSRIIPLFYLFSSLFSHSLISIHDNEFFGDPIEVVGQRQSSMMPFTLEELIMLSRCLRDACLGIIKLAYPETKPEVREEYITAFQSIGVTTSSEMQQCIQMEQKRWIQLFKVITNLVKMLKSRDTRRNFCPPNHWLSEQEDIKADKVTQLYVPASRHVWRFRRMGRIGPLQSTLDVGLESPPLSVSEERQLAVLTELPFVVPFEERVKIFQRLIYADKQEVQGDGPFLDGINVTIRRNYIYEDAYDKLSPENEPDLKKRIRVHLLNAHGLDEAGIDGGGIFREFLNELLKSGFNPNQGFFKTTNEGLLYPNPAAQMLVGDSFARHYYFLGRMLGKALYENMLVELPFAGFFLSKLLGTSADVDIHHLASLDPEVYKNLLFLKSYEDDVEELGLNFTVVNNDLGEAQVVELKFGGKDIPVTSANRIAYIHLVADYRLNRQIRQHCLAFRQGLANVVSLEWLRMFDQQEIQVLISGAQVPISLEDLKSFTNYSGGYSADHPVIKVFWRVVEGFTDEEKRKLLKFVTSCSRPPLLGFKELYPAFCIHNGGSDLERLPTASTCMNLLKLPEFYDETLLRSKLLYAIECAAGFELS
inactive: ibrutinib -0.011 | [1] 0.024 | ralimetinib 0.012 | [2] -0.028 | [3] -0.011 | [4] 0.005 | [5] 0.04 | [6] -0.021 | [7] 0.021 | [8] 0.01 | vemurafenib -0.001 | [9] 0.006 | barasertib 0.016 | [10] -0.021 | volasertib -0.073 | [11] 0.086 | [12] -0.075 | [13] 0.002 | saracatinib 0.04 | sotrastaurin 0.03

TUBA4A (UniProt P68366)
UniProt P68366, sequence (P68366 whole entry, looked up): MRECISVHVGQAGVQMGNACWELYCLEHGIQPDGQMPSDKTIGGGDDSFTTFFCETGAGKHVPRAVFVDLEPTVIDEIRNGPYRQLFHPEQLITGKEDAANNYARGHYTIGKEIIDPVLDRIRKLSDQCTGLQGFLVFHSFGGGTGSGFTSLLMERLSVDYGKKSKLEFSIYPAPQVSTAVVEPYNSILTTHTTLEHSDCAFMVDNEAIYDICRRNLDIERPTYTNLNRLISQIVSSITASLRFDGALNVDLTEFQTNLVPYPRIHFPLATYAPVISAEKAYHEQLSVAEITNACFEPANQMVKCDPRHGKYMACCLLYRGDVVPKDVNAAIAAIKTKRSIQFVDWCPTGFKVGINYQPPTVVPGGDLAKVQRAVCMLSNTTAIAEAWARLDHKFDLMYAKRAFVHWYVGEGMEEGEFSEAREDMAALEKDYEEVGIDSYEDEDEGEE
inactive: ibrutinib -0.012 | [1] 0.023 | ralimetinib 0.012 | [2] 0.017 | [3] 0.023 | [4] -0.031 | [5] -0.013 | [6] 0.017 | [7] -0.017 | [8] 0.012 | vemurafenib 0.003 | [9] -0.045 | barasertib 0.028 | [10] -0.023 | volasertib -0.056 | [11] 0.033 | [12] -0.05 | [13] 0.003 | saracatinib -0.036 | sotrastaurin -0.039

TTL (UniProt Q8NG68)
UniProt Q8NG68, sequence (Q8NG68 whole entry, looked up): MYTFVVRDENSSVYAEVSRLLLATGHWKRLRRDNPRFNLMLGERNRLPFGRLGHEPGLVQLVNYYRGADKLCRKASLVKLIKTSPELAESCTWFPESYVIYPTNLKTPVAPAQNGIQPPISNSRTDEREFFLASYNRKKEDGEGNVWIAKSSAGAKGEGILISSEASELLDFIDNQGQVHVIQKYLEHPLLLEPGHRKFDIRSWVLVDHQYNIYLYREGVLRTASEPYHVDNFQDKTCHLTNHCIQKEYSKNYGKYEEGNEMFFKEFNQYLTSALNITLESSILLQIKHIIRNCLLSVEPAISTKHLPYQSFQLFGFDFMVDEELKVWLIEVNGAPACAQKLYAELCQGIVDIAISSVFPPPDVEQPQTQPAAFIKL
inactive: ibrutinib 0.014 | [1] 0.101 | ralimetinib -0.029 | [2] 0.037 | [3] 0.018 | [4] 0.016 | [5] -0.065 | [6] 0.063 | [7] 0.063 | [8] -0.074 | vemurafenib -0.066 | [9] 0.053 | barasertib 0 | [10] -0.231 | volasertib -0.116 | [11] 0.021 | [12] 0.009 | [13] -0.044 | saracatinib -0.068 | sotrastaurin 0.078

TLE3 isoform 4 (UniProt Q04726)
inactive: ibrutinib -0.002 | [1] -0.01 | ralimetinib 0.003 | [2] -0.005 | [3] 0 | [4] -0.023 | [5] 0.012 | [6] -0.016 | [7] 0.003 | [8] -0.022 | vemurafenib 0.009 | [9] 0.01 | barasertib 0.005 | [10] 0.065 | volasertib 0.021 | [11] 0.027 | [12] -0.001 | [13] 0.01 | saracatinib 0.017 | sotrastaurin -0.017

TRIP12 isoform 2 (UniProt Q14669)
inactive: ibrutinib 0 | [1] -0.031 | ralimetinib 0.109 | [2] 0.044 | [3] -0.028 | [4] -0.004 | [5] 0.066 | [6] 0.058 | [7] -0.012 | [8] 0.031 | vemurafenib 0.014 | [9] 0.068 | barasertib 0.038 | [10] -0.001 | volasertib -0.028 | [11] 0.091 | [12] -0.031 | [13] 0.036 | saracatinib -0.007 | sotrastaurin 0.013

TRIP13 (UniProt Q15645)
UniProt Q15645, sequence (Q15645 whole entry, looked up): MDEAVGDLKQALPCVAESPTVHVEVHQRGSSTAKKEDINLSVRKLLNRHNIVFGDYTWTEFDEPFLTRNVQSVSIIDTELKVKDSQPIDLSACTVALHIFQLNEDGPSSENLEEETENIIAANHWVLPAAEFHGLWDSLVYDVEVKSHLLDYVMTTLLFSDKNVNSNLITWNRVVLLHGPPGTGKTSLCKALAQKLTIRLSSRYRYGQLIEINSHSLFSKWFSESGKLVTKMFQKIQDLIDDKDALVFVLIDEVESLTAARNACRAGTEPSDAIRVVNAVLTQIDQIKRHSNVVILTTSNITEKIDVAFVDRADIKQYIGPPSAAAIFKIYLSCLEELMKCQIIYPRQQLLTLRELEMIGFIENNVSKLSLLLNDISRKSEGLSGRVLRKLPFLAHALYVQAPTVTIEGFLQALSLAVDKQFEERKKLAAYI
inactive: ibrutinib -0.025 | [1] -0.013 | ralimetinib 0.039 | [2] 0.023 | [3] -0.022 | [4] -0.004 | [5] 0.006 | [6] 0.029 | [7] 0.045 | [8] 0.001 | vemurafenib -0.036 | [9] 0 | barasertib 0.033 | [10] -0.083 | volasertib -0.089 | [11] 0.034 | [12] 0.003 | [13] -0.019 | saracatinib 0.008 | sotrastaurin 0.05

TRAPPC9 isoform 2 (UniProt Q96Q05)
inactive: ibrutinib 0.003 | [1] 0.019 | ralimetinib 0.055 | [2] -0.025 | [3] -0.003 | [4] -0.043 | [5] -0.023 | [6] 0.02 | [7] -0.016 | [8] -0.001 | vemurafenib 0.053 | [9] 0.001 | barasertib 0.007 | [10] -0.004 | volasertib -0.059 | [11] 0.021 | [12] 0.011 | [13] 0.019 | saracatinib 0.005 | sotrastaurin -0.035

TELO2 (UniProt Q9Y4R8)
UniProt Q9Y4R8, sequence (Q9Y4R8 whole entry, looked up): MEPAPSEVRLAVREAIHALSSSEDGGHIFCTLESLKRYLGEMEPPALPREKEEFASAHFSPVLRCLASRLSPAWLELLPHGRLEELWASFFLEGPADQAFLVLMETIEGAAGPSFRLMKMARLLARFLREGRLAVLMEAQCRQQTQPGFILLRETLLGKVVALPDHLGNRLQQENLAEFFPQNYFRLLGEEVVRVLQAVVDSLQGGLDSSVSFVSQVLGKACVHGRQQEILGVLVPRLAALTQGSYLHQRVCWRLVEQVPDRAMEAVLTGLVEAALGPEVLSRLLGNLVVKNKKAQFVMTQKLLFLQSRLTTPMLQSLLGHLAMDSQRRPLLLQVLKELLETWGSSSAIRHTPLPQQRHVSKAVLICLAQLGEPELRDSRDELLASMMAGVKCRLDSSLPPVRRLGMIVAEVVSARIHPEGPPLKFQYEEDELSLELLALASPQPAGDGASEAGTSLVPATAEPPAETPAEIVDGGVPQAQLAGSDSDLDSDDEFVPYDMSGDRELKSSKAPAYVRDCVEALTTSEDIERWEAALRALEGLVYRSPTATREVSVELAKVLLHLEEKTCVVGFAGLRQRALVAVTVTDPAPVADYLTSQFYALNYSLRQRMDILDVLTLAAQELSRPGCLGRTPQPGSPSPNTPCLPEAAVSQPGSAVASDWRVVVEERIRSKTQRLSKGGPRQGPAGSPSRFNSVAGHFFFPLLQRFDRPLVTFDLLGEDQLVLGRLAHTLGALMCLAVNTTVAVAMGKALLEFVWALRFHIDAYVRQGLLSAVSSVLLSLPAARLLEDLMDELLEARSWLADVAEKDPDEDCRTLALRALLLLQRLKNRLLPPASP
inactive: ibrutinib -0.023 | [1] 0 | ralimetinib 0.019 | [2] -0.052 | [3] 0.002 | [4] 0.029 | [5] -0.015 | [6] 0.006 | [7] 0.014 | [8] 0.017 | vemurafenib 0.063 | [9] 0 | barasertib 0.088 | [10] -0.073 | volasertib -0.071 | [11] 0.048 | [12] -0.017 | [13] -0.043 | saracatinib 0 | sotrastaurin 0.037

TMEM164 (UniProt Q5U3C3)
UniProt Q5U3C3, sequence (Q5U3C3 whole entry, looked up): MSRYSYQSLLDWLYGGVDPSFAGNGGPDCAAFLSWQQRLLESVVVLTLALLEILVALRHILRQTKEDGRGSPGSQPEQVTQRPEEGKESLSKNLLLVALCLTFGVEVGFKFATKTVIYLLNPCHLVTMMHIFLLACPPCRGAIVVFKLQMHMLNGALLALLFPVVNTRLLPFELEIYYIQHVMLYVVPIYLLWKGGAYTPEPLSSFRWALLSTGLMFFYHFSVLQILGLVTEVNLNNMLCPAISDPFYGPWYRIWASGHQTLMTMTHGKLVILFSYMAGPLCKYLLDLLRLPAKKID
inactive: ibrutinib 0.053 | [1] -0.066 | ralimetinib -0.171 | [2] -0.252 | [3] -0.035 | [4] -0.184 | [5] -0.153 | [6] 0.255 | [7] 0.027 | [8] -0.061 | vemurafenib 0.179 | [9] 0.108 | barasertib 0.039 | [10] 0.176 | volasertib 0.08 | [11] -0.186 | [13] 0.262 | saracatinib 0.062 | sotrastaurin -0.084
active: [12] -0.827

TTC12 isoform 2 (UniProt Q9H892)
inactive: ibrutinib -0.002 | [1] -0.073 | ralimetinib 0.053 | [2] 0.128 | [3] -0.032 | [4] -0.049 | [5] -0.042 | [6] 0.037 | [7] -0.14 | [8] -0.003 | vemurafenib 0.025 | [9] 0.061 | barasertib 0.053 | [10] -0.049 | volasertib 0.063 | [11] -0.121 | [12] -0.208 | [13] 0.079 | saracatinib 0.038 | sotrastaurin -0.055

TPM3 (UniProt P06753)
UniProt P06753, sequence (P06753 whole entry, looked up): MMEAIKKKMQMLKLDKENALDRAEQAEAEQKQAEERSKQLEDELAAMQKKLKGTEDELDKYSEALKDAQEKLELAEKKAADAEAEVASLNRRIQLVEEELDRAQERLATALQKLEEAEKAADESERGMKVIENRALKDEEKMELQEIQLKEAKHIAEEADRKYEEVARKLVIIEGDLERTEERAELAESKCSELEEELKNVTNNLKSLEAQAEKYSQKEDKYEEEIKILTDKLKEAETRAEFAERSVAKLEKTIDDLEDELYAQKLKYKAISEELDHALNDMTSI
inactive: ibrutinib 0.009 | [1] -0.001 | ralimetinib -0.028 | [2] 0.022 | [3] 0.013 | [4] -0.028 | [5] 0.013 | [6] -0.038 | [7] -0.016 | [8] -0.007 | vemurafenib -0.008 | [9] 0.009 | barasertib -0.02 | [10] 0.043 | volasertib 0.021 | [11] 0.013 | [12] 0.182 | [13] -0.062 | saracatinib -0.011 | sotrastaurin -0.031

TYW3 (UniProt Q6IPR3)
UniProt Q6IPR3, sequence (Q6IPR3 whole entry, looked up): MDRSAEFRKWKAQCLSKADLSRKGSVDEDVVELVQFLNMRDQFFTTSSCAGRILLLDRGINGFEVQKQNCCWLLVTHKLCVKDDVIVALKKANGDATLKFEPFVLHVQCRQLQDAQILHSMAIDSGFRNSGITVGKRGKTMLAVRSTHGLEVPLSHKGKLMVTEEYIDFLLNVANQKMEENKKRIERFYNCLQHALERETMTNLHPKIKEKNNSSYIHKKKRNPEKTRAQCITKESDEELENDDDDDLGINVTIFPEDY
inactive: ibrutinib -0.052 | [1] -0.054 | ralimetinib -0.016 | [2] -0.081 | [3] 0.043 | [4] -0.015 | [5] -0.021 | [6] 0.025 | [7] 0.01 | [8] -0.004 | vemurafenib 0.024 | [9] 0.017 | barasertib 0.017 | [10] 0.038 | volasertib -0.002 | [11] -0.02 | [12] -0.218 | [13] 0.031 | saracatinib -0.031 | sotrastaurin -0.003

TCP11L1 (UniProt Q9NUJ3)
UniProt Q9NUJ3, sequence (Q9NUJ3 whole entry, looked up): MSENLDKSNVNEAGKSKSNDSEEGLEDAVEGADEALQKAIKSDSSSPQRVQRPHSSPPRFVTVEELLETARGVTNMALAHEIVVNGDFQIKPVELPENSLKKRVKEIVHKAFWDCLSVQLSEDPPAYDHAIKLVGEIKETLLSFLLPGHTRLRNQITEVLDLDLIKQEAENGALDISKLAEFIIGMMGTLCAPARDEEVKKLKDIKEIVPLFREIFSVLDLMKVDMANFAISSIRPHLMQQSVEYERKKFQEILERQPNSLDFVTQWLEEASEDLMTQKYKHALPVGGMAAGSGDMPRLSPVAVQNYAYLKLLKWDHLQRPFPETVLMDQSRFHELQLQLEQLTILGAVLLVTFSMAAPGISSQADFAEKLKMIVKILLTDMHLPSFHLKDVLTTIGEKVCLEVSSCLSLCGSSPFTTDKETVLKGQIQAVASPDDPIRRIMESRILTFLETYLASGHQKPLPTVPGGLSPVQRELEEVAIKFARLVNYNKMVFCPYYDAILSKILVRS
inactive: ibrutinib 0.026 | [1] -0.033 | ralimetinib -0.093 | [2] -0.061 | [3] -0.045 | [4] -0.032 | [5] -0.052 | [6] -0.008 | [7] 0.02 | [8] -0.008 | vemurafenib -0.078 | [9] 0.014 | barasertib 0.038 | [10] 0.045 | volasertib -0.054 | [11] 0.009 | [12] -0.244 | [13] 0.097 | saracatinib -0.007 | sotrastaurin 0.009

UBE4A isoform 2 (UniProt Q14139)
inactive: ibrutinib -0.025 | [1] 0.018 | ralimetinib 0.038 | [2] -0.038 | [3] -0.023 | [4] 0.03 | [5] 0.019 | [6] -0.009 | [7] 0.034 | [8] -0.009 | vemurafenib -0.008 | [9] -0.001 | barasertib -0.009 | [10] 0.003 | volasertib -0.053 | [11] 0.031 | [12] -0.03 | [13] -0.081 | saracatinib 0.011 | sotrastaurin 0.025

TGOLN2 isoform 7 (UniProt O43493)
UniProt O43493, sequence (O43493 whole entry, looked up): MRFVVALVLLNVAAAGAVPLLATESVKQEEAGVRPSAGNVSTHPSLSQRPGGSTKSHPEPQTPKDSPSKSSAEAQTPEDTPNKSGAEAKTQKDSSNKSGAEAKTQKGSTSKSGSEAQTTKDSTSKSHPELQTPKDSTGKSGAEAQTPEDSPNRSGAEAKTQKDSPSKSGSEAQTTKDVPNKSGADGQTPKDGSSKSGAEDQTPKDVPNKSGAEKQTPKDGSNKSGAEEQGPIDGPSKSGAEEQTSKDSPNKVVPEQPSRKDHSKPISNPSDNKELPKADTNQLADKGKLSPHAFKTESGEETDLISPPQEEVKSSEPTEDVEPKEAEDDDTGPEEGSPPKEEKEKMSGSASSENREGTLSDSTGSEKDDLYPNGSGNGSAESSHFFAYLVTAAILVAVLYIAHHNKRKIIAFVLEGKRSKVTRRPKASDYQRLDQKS
inactive: ibrutinib -0.023 | [1] 0.013 | ralimetinib -0.065 | [2] -0.058 | [3] 0.003 | [4] 0.009 | [5] 0.005 | [6] -0.033 | [7] 0.051 | [8] -0.013 | vemurafenib 0.02 | [9] 0.023 | barasertib -0.023 | [10] 0.05 | volasertib 0.035 | [11] -0.094 | [12] -0.012 | [13] 0.036 | saracatinib -0.033 | sotrastaurin 0.06
